Screening results (PubChem BioAssay)
The list is not random: actives were taken first. Their share in the collection is about 3.4%.
ssDAF-12 act = S. stercoralis DAF-12 activation, primary screen; HEK293 ssDAF-12/GRIP1 lit1-tk-luc reporter, luminescence; % of 3 µM dafachronic acid response; activation, % at 6.8 µM; 1% of 370,000 active; AID 652126;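 active = activation above the mean over all tested compounds plus 3 SD, cut at about 0.9% in these data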;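 note: 0% = DMSO-only wells and 100% = 3 µM delta7-dafachronic acid wells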
NF-kB neuron act = compounds increasing NF-kB expression in human neuronal cells | NF-kB reporter expression; hits give high values | fold change at 12.5 µM | 1.6% of 190,000 active | AID 1239; in the data active = fold change above about 3.3
hcDAF12 agonist = activates DAF-12 receptor from parasite H. contortus | AID 652067 | HEK293 hcDAF-12 lit1-tk-luc reporter, luminescence; 0% DMSO, 100% Δ7-dafachronic acid | 1.4% of 370,000 active | activation, % at 6.8 µM;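 active = activation above the mean of all tested compounds plus 3 SD, cut at about 5.5% in these data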;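 note: 100% = response to 3 µM Δ7-dafachronic acid high control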
APP 5'UTR act = APP 5'UTR luciferase reporter activation; SH-SY5Y APP 5'UTR luciferase reporter, luminescence; zero percent = DMSO vehicle wells; activation, % at 2 µM; 1% of 190,000 active; AID 1276;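 active = activation above a set limit, based on mean plus 3 SD of controls, cut at about 140% in these data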
hgDAF-12 ag = agonists of H. glycines DAF-12 nuclear receptor; HEK293 GAL4-hgDAF12 UAS-luciferase reporter, agonist luminescence; normalized to butyrate control; activation, % at 6.8 µM; 1.8% of 370,000 active; AID 687014;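 active = activation above a cutoff set at the mean of all screened compounds plus 3 SD, cut at about 10% in these data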;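 note: 0% = DMSO wells and 100% = sodium butyrate wells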
* marks the source's active call; other numbers are inactive results; . = no result given.

SMILES | ssDAF-12 act | NF-kB neuron act | hcDAF12 agonist | APP 5'UTR act | hgDAF-12 ag
CCN(CC)CCn1c(NC(=O)c2ccccc2O)nc2ccccc21 | 0 | . | 5 | . | 5
c1ccc(Cn2cnc3ccccc32)cc1 | -1 | 0.85 | 3 | -5 | 13*
CNC(=O)c1c(NC(=O)C2=COCCO2)sc2c1CCC(C)C2 (centres undefined) | -1 | . | -2 | . | 2
CC1CCN(Cc2nc(-c3ccccc3)no2)CC1 | -1 | 3.4* | 5 | 75 | 13*
CCOC(=O)c1c(C)[nH]c(C2=NNC(=Nc3ccccc3OC)SC2)c1C | 0 | 1.5 | 6.0* | 18 | 3
O=C1CCC[C@H]2C[C@H](NCc3ccco3)CC[C@]23CCCN13 | -2 | . | -1 | . | -2
CCC[C@H]1[C@@H](N(C)Cc2cccs2)CC[C@@]23CCCN2C(=O)CCC[C@@H]13 | -2 | . | -3 | . | 2
COc1ccc(/C(C#N)=C/c2ccccn2)cc1 | 0 | . | 4 | . | 12*
O=[N+]([O-])c1ccccc1N/N=C\c1ccccc1Cl | -1 | 3.7* | 0 | . | 2
CC(=O)Nc1ccc(NC(=O)CSc2nnc(-c3cccs3)o2)cc1 | -1 | . | 1 | . | 0
CCC(c1nc2ccccc2[nH]1)N(C(=O)Cc1cc(OC)cc(OC)c1)c1ccc(N2CCOCC2)cc1 (centres undefined) | -1 | . | -1 | . | 3
CSc1nsc(N/N=C/c2ccc3c(c2)OCO3)c1C#N | 0 | 3.9* | 3 | 168* | 12*
O=C(NCc1ccco1)c1ccc([N+](=O)[O-])o1 | -1 | 5.6* | 1 | -10 | -2
O=[N+]([O-])c1cccc(NCCCN2CCC(C(O)(c3ccccc3)c3ccccc3)CC2)c1 | -1 | . | 1 | . | 1
O=C(Nc1ccc(N2CCCC2=O)cc1)c1cccc(F)c1 | -1 | 5.4* | 0 | 57 | 11*
COC(=O)[C@]12CCCCC=C1N(Cc1ccc(OC)cc1)C(=O)[C@@H]2CC(=O)NCC1CCCCC1 | -1 | . | -5 | . | -1
CCC1NC(=O)c2cc3ccccc3cc2-n2c1nc1cc(F)ccc1c2=O (centres undefined) | 0 | . | 0 | . | -4
COc1ccc(C(=O)C2CCCN(C3Cc4ccccc4C3)C2)c(OC)c1 (centres undefined) | 0.9* | 0.83 | 1 | 14 | 0
C[C@@H]1[C@@H](O)C[C@@]2(C[C@H](O)c3cc(Cl)cc(Cl)c3O2)O[C@H]1c1ccccc1Cl | -1 | . | -1 | . | 1
CN(C)CCCSc1nc2ccccc2s1 | 2.0* | 1.5 | 4 | -10 | 4
CCCCC(=O)N/C(N)=N/c1nc2ccccc2o1 | 0 | . | 1 | . | 12*
COC(=O)[C@]12C[C@H](CC(=O)NCc3ccccc3)C(=O)N(Cc3ccc4c(c3)OCO4)C1=C[C@H](C(C)C)O[C@@H]2C1CC1 | -1 | . | -1 | . | 2
CC(C)CCn1cnc2c(sc3nc4c(cc32)CSC(C)(C)C4)c1=O | -3 | 0.99 | -4 | 231* | -10
CCN1CCN(Cc2ccc(NC(=O)Nc3ccccc3Cl)cc2)CC1 | 0 | 2.5 | 3 | 141* | 11*
CC1NC(=O)c2cc3ccccc3cc2-n2c1nc1cc(F)ccc1c2=O (centres undefined) | 1.8* | . | 4 | . | 1
SMILES | ssDAF-12 act | NF-kB neuron act | hcDAF12 agonist | APP 5'UTR act | hgDAF-12 ag
CCOc1ccc(NC(=O)CN2CCN(c3ccc(F)cc3)CC2)cc1S(=O)(=O)N1CCCC1 | 1.0* | . | 0 | . | -1
Cc1ccc(NC(=O)OC2CC3CC2[C@H]2CCCCN2C3)cc1C (some centres undefined) | -1 | . | 0 | . | 7
Cc1ccsc1C(=O)NNC(=O)C1CCCCC1C(=O)O (centres undefined) | 1 | 1.4 | 5 | 97 | 16*
C/C(=N\NC(=O)c1ccccc1C)c1ccc(NC(=O)c2cccs2)cc1 | -1 | 1.1 | 2 | 95 | 12*
CC(C)C[C@H]1CNC(=O)C(=O)N1C[C@H](Cc1ccc(O)cc1)NC(=O)CC12CC3CC(CC(C3)C1)C2 | 0 | . | 1 | . | -4
Cn1cccc1C(=O)N1CCN(S(=O)(=O)c2cccc3ccccc23)CC1 | -1 | . | -2 | . | -1
CCc1ccccc1NC(=O)c1cc(C)nn1-c1ccccc1 | -1 | . | -1 | . | 0
CCc1ccc2nc(NC(=O)c3cc(C)on3)sc2c1 | 0 | 3.5* | 5 | 82 | 12*
COC(=O)c1ccc(OCC(=O)N2CCCc3ccccc32)cc1 | -1 | . | 0 | . | 2
O=C(Nc1ccccc1)NC1CCCCCCC1 | 0 | . | 4 | . | 8
COc1ccc(C(=O)C=Cc2ccc3c(c2)OCO3)cc1OC | -1 | . | 0 | . | 2
O=C(Nc1ccc2ccccc2c1)c1cccc([N+](=O)[O-])c1 | 0 | . | 4 | . | 12*
COc1ccc(OCCN2C(=O)c3ccccc3C2=O)cc1 | -1 | 1.7 | -1 | 8 | 3
COc1ccc(S(=O)(=O)N2N=C(c3ccc(NS(C)(=O)=O)cc3)CC2c2ccco2)cc1 (centres undefined) | 1.3* | 0.75 | 5.6* | -7 | 2
CCn1cnc2sc(C(=O)Nc3ccc4c(c3)OCO4)c(C)c2c1=O | 0 | 2 | 1 | 39 | 13*
CCOc1ccc(NC(=O)CN2C(=O)c3cccc4cccc2c34)cc1 | 0 | . | 4 | . | 12*
O=C(N/N=C/C=C\c1ccccc1[N+](=O)[O-])c1cc(-c2ccc3ccccc3c2)n[nH]1 | 0 | 0.91 | 4 | 1 | 4
COc1ccc(OC)c(S(=O)(=O)Nc2cc(C)on2)c1 | -1 | . | -2 | . | -1
CSc1ncccc1C(=O)OCC(=O)c1cc(C)n(C)c1C | 1 | . | 6.4* | . | 4
COc1ccc(/C=N/NC(=O)CSCC(=O)Nc2ccccc2)cc1OC | -1 | 1.1 | -2 | -9 | 0
COc1ccc(C(=O)/C=C\c2ccc(NC(=O)c3cccs3)cc2)cc1 | 0 | 1.4 | 6.5* | 7 | 0
O=c1c2sc(-c3ccccc3)cc2nc2n1CCCCC2 | 0 | . | 4 | . | 12*
CN(CCO)c1c2c(nc3cc(-c4cccc(F)c4)nn13)CCCC2 | 1 | 2.1 | 3 | 153* | 9
CCOC(=O)c1c(C)[nH]c(N=Nc2ccccc2)c1C | -1 | 3.5* | 0 | 63 | 9
O=S(=O)(c1ccc(F)cc1)n1c(CN2CCOCC2)nc2ccccc21 | -1 | . | 0 | . | -3
N=c1c(C(=O)NCc2ccccc2)cc2c(=O)n3ccccc3nc2n1Cc1ccco1 | -1 | 12* | 0 | 16 | 0
c1ccc(CCNc2nc3ccccc3n3nnnc23)cc1 | -1 | 1.3 | 1 | 5 | 2
Cc1nn(C)cc1/C=C/C(=O)c1cccs1 | 0 | 6.3* | 1 | 126 | 12*
CC[C@@]1(c2ccc(C)cc2)C(=O)N(C(=O)OC(C)C)N1C(=O)OC(C)C | -1 | . | -2 | . | 2
